Results taken from PubChem BioAssay AID588335 (The Scripps Research Institute Molecular Screening Center, 2011).
The campaign covered roughly 360,000 compounds. About 4,500 (1.2%) were called active. The full list was thinned out, with actives kept by preference. Unmarked numbers belong to inactive results. Rule as the data show it: active = inhibition above about 30%; inactive = the rest.

Experiment: GDH-TPI coupling enzyme inhibitors, primary screen, artefact control for M. tuberculosis FBA inhibitor project, biochemical, absorbance, full deck (AID 588335);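 also: 0% = DMSO wells and 100% = wells lacking the enzyme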
Conditions: GDH-TPI coupled enzyme counterscreen, NADH absorbance; at 4.8 µM; active compounds read high

Compound	inhibition
O=C(Cc1ccccc1)Nc1ccc(NC(=O)c2cccnc2)cc1	-3.47%
COc1cc2nc(CN(C)Cc3ccc(F)cc3)[nH]c(=O)c2cc1OC	-3.88%
O=C(OCCN1C(=O)c2ccccc2C1=O)[C@@H]1CC(O)CN1S(=O)(=O)c1ccccc1[N+](=O)[O-] (some centres not stated)	3.16%
COc1cc(OC)cc(-c2c(-c3cccs3)c3cc(-c4ccc(OC)nc4)ccc3n2C)c1	23.8%
C/C(=N\NC(=O)C(N)=O)c1ccc2c(c1)OCCO2	0.63%
O=C(N/N=C/c1c(O)n(C2CC2)c(=S)[nH]c1=O)c1ccccc1	25.8%
COc1cccc(CNC(=O)COc2cc(O)c3c(c2)OC(C)(C)CC3=O)c1	0%
Cc1cccc(S(=O)(=O)N(C)C[C@H]2OCc3cnnn3CCCC(=O)N([C@@H](C)CO)C[C@H]2C)c1	-13.4%
COc1ccc2c(c1)C(=O)CC(c1ccccc1)O2 (configuration not stated)	0.86%
CC1(C(=O)NCc2ccc(F)c(F)c2)Cc2c(-c3ccc4c(c3)OCO4)ccnc2O1 (configuration not stated)	0%
CC(=O)n1cc([C@@H]2C=C(C(=O)N3CCN(Cc4ccc5c(c4)OCO5)CC3)O[C@H](OCc3ccc(CO)cc3)C2)c2ccccc21	-1.76%
COc1cc(OC)cc(-c2c(-c3ccc(F)cc3)c3cc(-c4ccc5cc[nH]c5c4)ccc3n2C)c1	43.2% (active)
Cc1ccc(NC(=O)c2nc[nH]c2C(=O)N2CCCCC2)c(C(=O)c2ccccc2)c1	16.6%
O=C(CCNS(=O)(=O)c1ccc(Br)s1)NCc1ccccc1Cl	-5.73%
C/C(=N\NC(=O)c1cccnc1)c1ccc(-n2ccnc2)cc1	12.6%
COc1cc(C(F)(F)F)nc2c(Br)c(C(C)(C)C)nn12	11.5%
O=C(NCc1ccncc1)C(=O)NCC1OCCN1S(=O)(=O)c1ccc(Br)cc1 (configuration not stated)	3.11%
CC(C)c1ccc(S(=O)(=O)N2CCN(C(=O)CN3C(=O)NC(C)(c4ccccc4)C3=O)CC2)cc1 (configuration not stated)	-2.79%
Cc1cccc(CCNS(=O)(=O)c2ccc(S(=O)(=O)NC3CCCC3)cc2)c1	10.9%
Cc1ccc(/C=N/NC(=O)COc2ccccc2-c2ccccc2)cc1	5.68%
COc1ccc(Br)cc1CN(C)CC(=O)Nc1cc(Cl)cc(Cl)c1	-4.49%

Compound	inhibition
CCSc1nc2sc3c(c2c(=O)n1-c1ccc(C)cc1)CCN(C)C3	30.7% (active)
CC12CCC(=O)N1C(C(=O)NCCN1C(=O)S/C(=C\c3ccccc3F)C1=O)CS2 (configuration not stated)	21.5%
O=C(/C=C/c1ccco1)Nc1ccc(Oc2ccccc2)cc1	38% (active)
COC(=O)C1=NN(c2ccccc2)C2C(=O)N(c3ccccc3OC)C(=O)C12 (configuration not stated)	21%
CC(C)CN(C(=O)COC(=O)c1ccc2ccccc2c1)c1c(N)n(Cc2ccccc2)c(=O)[nH]c1=O	2.15%
CCC1CCCCN1CCCNC(=O)c1cc2c(Cl)nc3ccccc3c2s1 (configuration not stated)	0.39%
CN1CCN(C(=O)/C(=C\c2ccc3c(c2)OCO3)NC(=O)c2cccs2)CC1	13.8%
COc1cc(/C=N/NC(=S)Nc2cccnc2)cc(OC)c1O	31.5% (active)
CC(C)C(=O)N1CC(=O)Nc2ccc(F)cc2C1c1ccc(F)cc1 (configuration not stated)	2.76%
NC1=NC(=O)S/C1=C\c1ccc(O)cc1	15.8%
CCn1c(=O)c2cc(C(=O)Nc3cccc(C(C)=O)c3)sc2c2ccccc21	-0.68%
COc1ccc(/C=C(/NC(=O)c2ccccc2)C(=O)Nc2cccc(C(=O)O)c2)cc1	29.7%
COc1ccc(C2=NS(=O)(=O)N(C)C(C(=O)N(C)Cc3ccccc3)=C2)cc1	34% (active)
O=S(=O)(c1ccc(SCc2ccc(Br)cc2)nc1)N1CCOCC1	0.32%
CC(C)OCCCNC(=O)CNC(=O)c1cccs1	3.27%
COCCCN(C(=S)Nc1c(C)cc(C)cc1C)C(C)c1ccncc1 (configuration not stated)	-1.1%
O=C1Nc2ccc([N+](=O)[O-])cc2C1=Nc1cccc(CO)c1	15.1%
CCn1c(SCC(=O)NC2CC2)nnc1-c1ccccc1OC	-0.34%
OC(c1nnc(-c2ccccc2)o1)c1cccs1 (configuration not stated)	-12.3%
COc1ccc(C#Cc2c(-c3ccc(OC)cc3)oc3ccc(-c4ccc5c(c4)OCO5)cc23)cc1	5.83%
Cc1ccc(NC(=O)C2CCN(S(=O)(=O)c3ccc4c(c3)NC(=O)CO4)CC2)cc1C	-3.15%

Compound	inhibition
COc1cccc(-c2nc3ccc(N4CCN(C)CC4)cc3[nH]2)c1	31.7% (active)
Cc1cc(C)cc(C(=O)NCC(=O)OCC(=O)N2CCCCC2)c1	-3.76%
O=C(O)C1CCCN1S(=O)(=O)c1ccc2c(c1)CCC2 (configuration not stated)	-0.82%
COc1ccc2sc(-c3ccccc3OC)c(-c3ccc(OCCN4CCCC4)cc3)c2c1	8.81%
CC(C)n1c(SCC(=O)Nc2ccccc2N2CCCCC2)nc2c1c(=O)n(C)c(=O)n2C	2.5%
CC(C)(C)C(=O)c1cnc(Nc2ccccc2)s1	35.6% (active)
O=C(Nc1cccc(F)c1)[C@@H]1CCCN1	-7.69%
CN(C(=O)c1cccc(NC(=O)Cc2ccc([N+](=O)[O-])cc2)c1)C1CCC1	6.17%
CCCCN1C(=O)c2ccc(C(=O)Nc3ccc(S(=O)(=O)N(C)C)cc3)cc2C1=O	2.95%
Cc1cc2nc(-c3ccc(NC(=O)c4cccnc4)cc3)oc2cc1C	34.4% (active)
CCOC(=O)c1ccc(S(=O)(=O)N(CCO)Cc2cc3cc(OC)c(OC)cc3[nH]c2=O)cc1	20.5%
COCCn1c(C)cc(C(=O)CN2c3cccc4cccc(c34)S2(=O)=O)c1C	3.51%
O=C(N/N=C/C=C/c1ccco1)c1cccs1	46.5% (active)
CSc1ccc(/C=C/C(=O)NC23CC4CC(CC(C4)C2)C3)cc1	14.4%
O=C(CSc1ccc(/C=N/NC(=O)c2cccc(F)c2)o1)Nc1ccccc1	33.1% (active)
Cn1cccc1/C=N/NC(=O)c1ccc(OC(F)(F)C(F)F)cc1	35.9% (active)
COc1ccc2[nH]c(=O)c(CNc3ccc(C)c(C)c3)cc2c1	7.26%
CC(C=Cc1ccccc1)=NNS(=O)(=O)c1ccc([N+](=O)[O-])cc1	25.4%
CCC1Sc2ccc(S(=O)(=O)CCC(=O)NCc3cccs3)cc2NC1=O (configuration not stated)	10%
CCCOc1cccc(C(=O)NCCCNC(=O)c2cccnc2)c1	-5.19%
